An excerpt weighted towards active compounds, which were near 2.4% of everything screened.
TRAIL sens C8: sensitizes caspase-8 expressing cells to TRAIL | NB7+C8 cells + TRAIL, ATPlite viability luminescence | inhibition (viability loss, TRAIL sensitization), % at 10 µM | actives 1% (n = 360,000);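 active = compounds causing at least 50% loss of cell viability in the single-dose screen, relative to plate controls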
HSF1 inh: HSF1 inhibition; NIH3T3-HGL HSE-luciferase, MG132-induced, luminescence 8 h; stronger effect = lower value; activity change, negative = inhibition, % at 7.5 µM (by protocol); actives 0.77% (n = 300,000); AID 2098;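 active = more than half of replicate wells show activity change below -50%, luminescence cut by over half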;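 note: luciferase reports HSF-1 transcriptional activity via heat shock element; 0% = median of DMSO wells and -100% = zero luminescence signal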
HSP90 inh: HSP90 refolding inhibition in rabbit reticulocyte lysate; luciferase refolding luminescence, 3 h; inhibition, % at 5.6 µM; actives 0.91% (n = 290,000);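 active = inhibition above the screen-wide mean plus 3 SD, computed separately per campaign, cut at about 16% in these data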;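 note: 0% = DMSO wells and 100% = 60 µM geldanamycin wells; inhibitors lower the luminescence because luciferase stays unfolded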
STAT3 blocker: inhibitors of IL-6 induced STAT3 signaling; AID 862; inhibition, % at 5.5 µM; actives 0.89% (n = 190,000); U3A cells, IL-6 STAT3-luciferase reporter, luminescence; host cell line lacks STAT1;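 active = inhibition above the mean inhibition across all screened compounds plus 3 SD, cut at about 44% in these data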;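 note: 0% = DMSO only wells and 100% = 100 µM nifuroxazide control wells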
PPC-1+TRAIL kill: kills PPC-1 cancer cells in the presence of TRAIL; PPC-1 cells + TRAIL, ATPLite viability luminescence; cell killing (% activity), % at 4 µM or 5 µM; actives 0.41% (n = 220,000); AID 1443;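 active = cell killing above 50% in the first pass at 4 µM, then a duplicate retest at 5 µM averaging 50% or more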;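 note: plate controls were cells with TRAIL plus DMSO for no effect and medium-only wells lacking cells for full effect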
STAT1 inh: inhibitors of IFN-gamma induced STAT1 signaling; AID 920; NIH 3T3 STAT1-luciferase reporter, luminescence; inhibition, % at 5.5 µM; actives 0.35% (n = 200,000);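 active = inhibition above a set limit, the mean inhibition across all tested compounds plus 3 SD, cut at about 34% in these data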;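 note: 0% = IFN-gamma with DMSO and 100% = IFN-gamma with 300 µM nifuroxazide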
* = called active by the depositor; nt = no result shown.

SMILES	TRAIL sens C8	HSF1 inh	HSP90 inh	STAT3 blocker	PPC-1+TRAIL kill	STAT1 inh
COc1ccc(OC)c(Nc2nc(N)nc(CCl)n2)c1	92*	-1	2	nt	4	nt
CCc1nnc(NC(=O)c2ccc3ccccc3n2)s1	21	11	8	-22	0	-56
N#Cc1ccccc1N/C=C/C(=O)c1ccc(Cl)cc1	51*	29	nt	nt	nt	nt
O=C1C(=O)c2cccnc2-c2ncccc21	96*	nt	nt	nt	nt	nt
CC[n+]1c(/C=C/c2cc([N+](=O)[O-])ccc2O)ccc2ccccc21	3	-58*	0	nt	nt	nt
COc1cc(-n2nc(C)c3c2OC(N)=C(C#N)C3c2ccccc2)c(Cl)c(Br)c1O (centres undefined)	-9	53	17*	-29	8	1
CCOC(=O)N1CCC(Nc2c(-c3ccc(C)cc3)c(=O)c2=O)CC1	60*	0	2	-1	37	5
COc1cc(OC)nc(Oc2ccccc2C(=O)Oc2ccc(Cl)cc2)n1	2	-86*	-2	7	9	-2
Nc1ncnc(N)c1NC(=O)c1cc(Cl)c(OCc2ccccc2)c(Cl)c1	4	nt	nt	nt	nt	nt
C#Cc1cccc(Nc2nc(NCc3ccccc3OC)nc3ccsc23)c1	46*	nt	nt	nt	nt	nt
O=C(O)CC1(CC(=O)Nc2nccs2)CCCCC1	4	nt	nt	nt	nt	nt
O=C(Nc1cc(Cl)cc(Cl)c1)N[C@@H]1CC[C@@H](CCNS(=O)(=O)c2cccc(F)c2)O[C@@H]1CO	13	nt	nt	nt	nt	nt
OC[C@H]1O[C@@H](n2cnc3c(NCc4ccco4)ncnc32)[C@H](O)[C@@H]1O	48	nt	nt	nt	nt	nt
CCOC(=O)c1cc2c(=O)n3cccc(C)c3nc2n(CCOC)c1=NC(C)=O	-12	-63*	-7	nt	-16	nt
O=c1c2ccccc2nc2n1CCc1ccc(Br)cc1-2	3	nt	nt	nt	nt	nt
CCC(=O)N1CCC1(C)C(=O)Nc1cc(OC)ccc1OC (centres undefined)	6	nt	nt	nt	nt	nt
CCC(=O)N1CCc2cc(S(=O)(=O)NC(C(=O)NC3CCCc4ccccc43)C(C)C)ccc21 (centres undefined)	8	5	5	-5	62*	4
CCN1CCc2c(sc(NC(=O)c3ccc(S(=O)(=O)N(C)c4ccccc4)cc3)c2C(=O)NC)C1	55*	-9	1	nt	nt	nt
CN(C)S(=O)(=O)c1ccc(NC(=O)c2ccccn2)cc1	6	8	4	7	17	-19
C#Cc1ccc([C@@H]2C=C(C(=O)N3CCOCC3)O[C@H](OCc3ccc(CO)cc3)C2)cc1	0	5	nt	nt	nt	nt
COc1ccccc1OCC(=O)NCC(c1cccs1)N1CCOCC1 (centres undefined)	-9	-3	-1	nt	nt	nt
O=P(OCC1CCCO1)(OCC1CCCO1)OCC1CCCO1 (centres undefined)	6	nt	nt	nt	nt	nt
CCc1ccc(C(=O)Cn2ncc(Cl)c(Cl)c2=O)cc1	97*	-80*	4	5	27	22
CCOC(=O)[C@]12CCCC=C1N(Cc1ccco1)C(=O)[C@H](CC(=O)N1CCCCC1)C2	0	nt	nt	nt	nt	nt
O=C(N/N=C\c1cc(Cl)ccc1O)c1ccc(S(=O)(=O)N2CCCCC2)cc1	20	1	1	14	52*	-2
SMILES	TRAIL sens C8	HSF1 inh	HSP90 inh	STAT3 blocker	PPC-1+TRAIL kill	STAT1 inh
Cc1ccc(C(=O)Nc2cccc(NC(=O)c3ccc(C)c([N+](=O)[O-])c3)n2)cc1[N+](=O)[O-]	22	-2	0	nt	nt	nt
CCOC(=O)C1=NOC2C3CC(C12)C1C(=O)N(CCc2ccc(OC)c(OC)c2)C(=O)C31 (centres undefined)	-1	-71*	1	nt	9	nt
Cc1ccc(NC(=S)NC2CC3CCC(C2)N3Cc2ccco2)cc1C (centres undefined)	5	-84*	1	-3	26	5
CN(C)c1cccc(CNC(=O)c2ccc3sc([C@@H]4O[C@H](CO)[C@H](O)[C@H](O)[C@H]4O)nc3c2)c1	-5	nt	nt	nt	nt	nt
CCSc1ncnc2c1oc1ccccc12	-14	15	3	12	-12	-10
C/C(=N/NC(=O)CNC(=O)c1ccccn1)c1ccc([N+](=O)[O-])cc1	-2	-81*	7	15	nt	5
CCOCCCn1c(SCC(=O)NCc2ccco2)nc2c(sc3ccccc32)c1=O	-17	2	1	7	20	1
Cc1cccc(/C=C/C(=O)c2ccc([N+](=O)[O-])o2)c1	33	31	nt	nt	nt	nt
CC(=O)Oc1ccc(Cn2c(C)c(C(=O)NCc3cccc(C(F)(F)F)c3)sc2=O)cc1	17	nt	nt	nt	nt	nt
Cc1c(C#N)c(NC(=O)CCl)n(Cc2ccc(F)cc2)c1C	-1	-2	3	32	-4	34*

High-throughput results from PubChem BioAssay.
